KKLEB cytotox: counter-screen for CF NF-kB inhibitors: cytotoxicity. KKLEB CF airway cells viability, ATPlite luminescence, overnight; stronger effect = lower value; cells stimulated with P. aeruginosa culture filtrate. hit rate 0.36% among 360,000. activity change (cytotoxicity), % at 5 µM;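 active = corrected activity change at or below -50% at 5 µM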
HIF-2a block: HIF-2a inhibition | 786-0 RCC cells HIF-2a reporter, luciferase luminescence, overnight | inhibition, % at 18.8 µM | hit rate 0.72% among 360,000;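 active = inhibition of the luminescence signal of 40% or more relative to plate controls, in a single-dose primary screen at 18.75 µM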
Shn3 inh set2: reduces Shn3 3'UTR luciferase signal in osteoblasts; Clone20 osteoblast Shn3 3'UTR firefly luciferase, 24 h; inhibition, % at 12.5 µM; hit rate 0.52% among 360,000; AID 588674;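 active = mean inhibition of at least 75% with every replicate also reaching 75%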
Peg3 prom inh: Peg3 promoter activity inhibition | inhibition, % at 20 µM | AID 588405 | HeLa PEG-Prom luciferase reporter, luminescence, overnight | hit rate 1.7% among 360,000;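 active = inhibition of at least 50% at 20 µM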
CF NFkB block: inhibitors of cystic fibrosis induced NF-kB | KKLEB NF-kB-GFP reporter, PAF-induced, GFP fluorescence overnight | inhibition, % at 5 µM | hit rate 0.86% among 360,000 | AID 588850;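 active = at least 50% inhibition at 5 µM, scaled per plate between neutral and stimulator controls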;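 note: PAF is a Pseudomonas aeruginosa culture filtrate used as stimulus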
CF NFkB inh conf: CF NF-kB inhibition confirmation, single concentration | shares compounds with CF NFkB block | KKLEB CF airway cells, PAF-induced NF-kB-GFP fluorescence, overnight | inhibition, % at 5 µM | hit rate 64% among 1,300 | AID 602472; in the data active = inhibition above about 40%;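 note: stimulus PAF is a Pseudomonas aeruginosa filtrate and not platelet activating factor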
A number is an active result; 0 = inactive; ? = inconclusive; - = no result shown. In the library only some 2.6% were active in any assay of this set; here they are far more common.

SMILES | KKLEB cytotox | HIF-2a block | Shn3 inh set2 | Peg3 prom inh | CF NFkB block | CF NFkB inh conf
Cc1ccc(NC(=O)CSc2ncnc3ccccc23)cc1S(=O)(=O)N1CCOCC1 | 0 | 0 | 0 | 0 | 55.9 | 72.8
CCOC(=O)c1c(C)[nH]c(C(=O)OCC(=O)Nc2cc(C)ccc2OC)c1C | 0 | 0 | 0 | 0 | 50.5 | 0
COC(=O)c1ccc(=O)n(Cc2ccco2)c1 | 0 | 0 | 0 | 0 | 0 | -
Cc1ccc(S(=O)(=O)CCC(=O)c2ccc(F)cc2)cc1 | 0 | 0 | 0 | 0 | 85 | 0
CCOc1ccccc1N1CCN(C(=O)c2cc(-c3cc(OC)ccc3OC)nc3ccccc23)CC1 | 0 | 0 | 0 | 0 | 65 | 63
COc1ccc(COC(=O)C2=C(C)NC(=O)NC2c2ccc(OC)cc2)cc1 (stereo unspecified) | 0 | 0 | 0 | 0 | 53 | 51
CC1=C(C(=O)OCc2ccc3c(c2)OCO3)C(c2ccc(O)c([N+](=O)[O-])c2)NC(=O)N1 (stereo unspecified) | 0 | 0 | 0 | 0 | 69 | 76
Cc1ccc(S(=O)(=O)n2ccc3c(OCCOCCSCC(NC(=O)OC(C)(C)C)C(=O)O)cccc32)cc1 (stereo unspecified) | 0 | 0 | 0 | 0 | 0 | -
O=C(NC1CCCC(C(F)(F)F)C1)c1ccc([N+](=O)[O-])o1 (stereo unspecified) | 0 | 0 | 0 | 71 | 92 | 53
CS(=O)(=O)Nc1cccc(-c2cc(NC=O)c3ncc(-c4ccc(F)cc4)n3c2)c1 | 0 | 0 | 0 | 0 | 51.5 | 53.3
Cc1c(N2C(=O)/C(=C\c3ccccc3O)SC2=S)c(=O)n(-c2ccccc2)n1C | 0 | 0 | 0 | 0 | 0 | -
COc1cccc(CNC(=O)CN2CCC(c3nc4ccc(C)cc4[nH]3)CC2)c1 | 0 | 0 | 0 | 0 | 56.4 | 0
COc1ccc(-n2c(-c3ccc(Br)cc3)c[n+]3c2CCc2ccccc2-3)cc1 | 0 | 0 | ? | 0 | 0 | -
COc1ccc([N+](=O)[O-])c(C=CC(=O)c2ccccn2)c1 | 0 | 0 | 0 | 101 | 91 | 0
COc1ccc(OC)c(-c2cc(C(=O)Nc3ccccc3C(N)=O)c3ccccc3n2)c1 | 0 | 0 | 0 | 54 | 80 | 0
CC1CCN(Cc2c(C(=O)N/N=C/c3ccc(C(C)(C)C)cc3)nnn2-c2nonc2N)CC1 | 0 | 0 | 0 | 106.1 | 52.9 | 62.5
CCCCn1c(N)c(N(CCOC)C(=O)c2ccc(S(=O)(=O)N(CC)c3ccccc3)cc2)c(=O)[nH]c1=O | 0 | 0 | 0 | 0 | 0 | -
Cc1ccc(-c2cc(C(=O)N(C)CC(=O)Nc3ccccc3Br)c3ccccc3n2)o1 | 0 | 0 | 0 | 0 | 0 | -
CCOc1cc(/C=N\NC(=O)c2ccc(NC(=O)CC)cc2)ccc1OC(=O)c1ccccc1 | 0 | 0 | 95 | 71 | 51 | 0
Fc1cccc(CNc2ncnc3ccc(-c4ccc5c(c4)OCO5)cc23)c1 | 0 | 0 | 0 | 0 | 0 | -
CC(=O)c1c(C(C)=O)c(C)n(Cc2ccccc2)c1C | 0 | 0 | 0 | 0 | 0 | -
O=C(Cn1cnc2ccccc21)OCC(=O)N1CCc2ccccc2C1 | 0 | 0 | 0 | 0 | 0 | -
Cc1ccc(-c2c(C#N)c(N)n3c(nc4ccccc43)c2C#N)cc1 | 0 | 0 | 0 | 0 | 55 | 50
O=C(NCc1ccc(F)cc1)C(c1ccccc1)N(C(=O)c1csnn1)c1ccccc1 (stereo unspecified) | 0 | 0 | 0 | 0 | 61 | 0
O=C(NCCCN1CCOCC1)/C(=C/c1ccc(-c2cccc([N+](=O)[O-])c2)o1)NC(=O)c1ccccc1 | 0 | 0 | 0 | 0 | 0 | -
SMILES | KKLEB cytotox | HIF-2a block | Shn3 inh set2 | Peg3 prom inh | CF NFkB block | CF NFkB inh conf
O=[N+]([O-])c1cccc(-c2ccc(/C=N/Nc3nc(N4CCCCC4)nc(N4CCCCC4)n3)o2)c1 | 0 | 0 | 0 | 69 | 55 | 0
Cc1ccc(N(C(=O)CCCC(=O)Nc2ccccn2)C(C(=O)NC2CCCC2)c2ccc(O)cc2)cc1C (stereo unspecified) | 0 | 0 | 0 | 0 | 0 | -
Cn1c(Cc2ccccc2)nc(=O)c2ccccc21 | 0 | 0 | 0 | 0 | 0 | -
CC1(C)OC2CC3C4CCC5=CC(=O)C=CC5(C)C4(F)C(O)CC3(C)C2(C(=O)CO)O1 (stereo unspecified) | 0 | 0 | 0 | 0 | 67 | 0
O=C(CCc1nnc2n(CCc3ccccc3)c(=O)c3ccccc3n12)NCCCN1CCCCC1 | 0 | 0 | 0 | 0 | 0 | -
O=C(C1CCCCC1)N1CCN(S(=O)(=O)c2cccc([N+](=O)[O-])c2)CC1 | 0 | 0 | 0 | 0 | 0 | -
CC(=O)N1CCc2c(sc(NC(=O)c3ccc([N+](=O)[O-])o3)c2C(N)=O)C1 | 0 | 0 | 99.5 | 97.2 | 95.6 | 0
Cc1ccc(NC(=O)COC(=O)CCc2c(C)nc3ncnn3c2C)cc1 | 0 | 0 | 0 | 0 | 0 | -
CCOC(=O)c1c(C)[nH]c(C)c1C(=O)CSc1nc2ccccc2c(=O)n1-c1ccc(CC)cc1 | 0 | 0 | 90 | 0 | 56 | 0
COc1ccc(C(=O)OCC(=O)Nc2cccc(S(=O)(=O)NC3=NCCCCC3)c2)cc1[N+](=O)[O-] | 0 | 0 | 0 | 0 | 0 | -
COc1ccc(-c2cn[nH]c2-c2ccc(OCc3ccc([N+](=O)[O-])cc3)cc2O)cc1 | 0 | 0 | 0 | 0 | 70.1 | 82.1
COC(=O)C(NC(=O)c1ccccc1)c1ccccc1 (stereo unspecified) | 0 | 0 | 0 | 0 | 0 | -
C=C1CCC[C@]2(C)C[C@H]3OC(=O)C(CN(Cc4ccc(OC)c(OC)c4)CC(C)O)[C@H]3CC12 (stereo partly specified) | 0 | 0 | 0 | 0 | 56 | 47
COc1ccc(N=C2C(=S)N(c3ccc(OC)cc3)C(=NS(=O)(=O)c3ccccc3)N2c2ccccc2)cc1 | 0 | 0 | 0 | 0 | 0 | -
Clc1cccc(Cc2c(-c3ccco3)nc3ccc(Cl)cn23)c1 | 0 | 0 | 0 | 0 | 69.5 | 0
CCOc1ccc(Nc2cc(C)c3ccccc3n2)cc1 | 0 | 0 | 0 | 0 | 0 | -
Cc1ccc(N/C=C(\C#N)S(=O)(=O)c2ccccc2)cc1 | 0 | 0 | 0 | 0 | 0 | -
CC(C)c1nc(Cl)c(C#N)c2c1CCCC2 | 0 | 0 | 0 | 0 | 55 | 77
CC(C(O)C12CC3CC(CC(C3)C1)C2)N1CCCCC1 (stereo unspecified) | 0 | 0 | 0 | 0 | 0 | -
CN(Cc1cccc(-n2cccn2)c1)C(=O)CCc1nnc(C2CCCCC2)o1 | 0 | 0 | 0 | 0 | 0 | -
CC(C)n1c(SCc2ccccc2F)nc2c1c(=O)n(C)c(=O)n2C | 0 | 0 | 0 | 0 | 57 | 58
C[C@@H]1CN([C@@H](C)CO)C(=O)c2c(c3ccccc3n2C)-c2ccccc2CO[C@H]1CN(C)S(=O)(=O)c1ccc(C(F)(F)F)cc1 | 0 | 0 | 0 | 0 | 0 | -
COc1ccc(-c2cnc3c(NC=O)cc(-c4ccccc4OC)cn23)cc1OC | 0 | 0 | 0 | 0 | 64.7 | 90.8
Cc1ccc(-n2ncc3c2CC(C)(C)CC3NC(=O)CCc2c(C)noc2C)cc1 (stereo unspecified) | 0 | 0 | 0 | 0 | 0 | -
NC(=O)c1cc2ccc(O)cc2oc1=Nc1ccccc1 | 0 | 0 | 0 | 0 | 82 | 83
COc1ccc(NC(C)=O)c(C)c1 | 0 | 0 | 0 | 0 | 0 | -
CS(=O)(=O)c1ccc2nc(NC(=O)Nc3cccc(Cl)c3)sc2c1 | 0 | 0 | 0 | 0 | 64 | 66
COc1ccc(-c2cc(=O)oc3cc(OC(=O)C4CCCCC4)ccc23)cc1 | 0 | 0 | 0 | 0 | 74 | 84
